# Test results published in the supplement of paper PMC10037445.
# Over roughly 2,900 compounds, “NF-kB SEAP reporter activity, fold change vs agonist alone” has its median near 0.99; the highest 2% begin near 2.6. The full list was thinned out, with the highest values kept by preference.
# How the values were obtained:
# RAW-Dual [1] = experiment: NF-kB SEAP reporter activity, fold change vs agonist alone; higher = enhanced NF-kB activity; settings: library stock concentration (final ~1000-fold dilution): 10 mM
# Outline: (§1)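 Cytotoxic wells were those whose IncuCyte confluency was below 70% of agonist controls in both mask sets. The cells were RAW-Dual macrophages at 50,000 cells/well in DMEM on 384-well plates, dosed with 50 nL of library stock by pin tool, stimulated with a PRR agonist 1 h later, and kept at 37 °C, 5% CO2 for 20 hours. IRF and NF-κB reporter activity, as fold change over agonist-alone wells, came from supernatant read by QuantiLuc luminescence and QuantiBlue absorbance, respectively.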
# RAW-Dual [2] = experiment: NF-kB SEAP reporter activity, fold change vs agonist alone; cytotoxicity flag (confluency mask): not cytotoxic; higher = enhanced NF-kB activity
# Outline: as §1
# RAW-Dual [3] = experiment: NF-kB SEAP reporter activity, fold change vs agonist alone; cytotoxicity flag (confluency mask): cytotoxic (confluency <70% of control); higher = enhanced NF-kB activity
# Outline: as §1
# [4] = cytotoxicity flag (confluency mask): not cytotoxic, agonist: Imiquimod (TLR7) […]
# [5] = cytotoxicity flag (confluency mask): not cytotoxic, agonist: MPLA (TLR4) […]
# [6] = agonist: ODN 1826 (TLR9) 0.5 ug/mL
# [7] = agonist: Pam2CSK4 (TLR2/6) 0.1 ug/mL
# [8] = agonist: Pam3CSK4 (TLR2/1) 0.1 ug/mL
structure (smiles),measurement,setting,value
CCOc1cc(N)c([N+](=O)[O-])cc1C(=O)NC1CCN(CC2CC=CCC2)CC1.O=C(O)C(O)C(O)C(=O)O (stereo not drawn),NF-kB SEAP reporter activity,RAW-Dual [1]; [4],1.28
same,NF-kB SEAP reporter activity,RAW-Dual [1]; [5],1.03
CCC(Nc1ncnc2[nH]cnc12)c1oc2ccccc2c(=O)c1-c1cccc(F)c1 (stereo not drawn) (library stock concentration (final ~1000-fold dilution): 10 mM),NF-kB SEAP reporter activity,RAW-Dual [2]; agonist: LPS (TLR4) 0.1 ug/mL,0.907
same,NF-kB SEAP reporter activity,RAW-Dual [2]; [6],0.718
same,NF-kB SEAP reporter activity,RAW-Dual [2]; [7],0.443
same,NF-kB SEAP reporter activity,RAW-Dual [2]; [8],0.61
CCC(Nc1ncnc2[nH]cnc12)c1oc2ccccc2c(=O)c1-c1cccc(F)c1 (stereo not drawn),NF-kB SEAP reporter activity,RAW-Dual [1]; [4],0.582
same,NF-kB SEAP reporter activity,RAW-Dual [1]; [5],0.924
O=C(Oc1cccc(F)c1OC(=O)c1cccc(O)c1)c1cccc(O)c1,NF-kB SEAP reporter activity,"RAW-Dual [1]; cytotoxicity flag (confluency mask): cytotoxic (confluency <70% of control), agonist: Imiquimod (TLR7) […]",0.964
same,NF-kB SEAP reporter activity,"RAW-Dual [1]; cytotoxicity flag (confluency mask): cytotoxic (confluency <70% of control), agonist: MPLA (TLR4) […]",1.24
O=C(Oc1cccc(F)c1OC(=O)c1cccc(O)c1)c1cccc(O)c1 (library stock concentration (final ~1000-fold dilution): 10 mM),NF-kB SEAP reporter activity,RAW-Dual [3]; agonist: LPS (TLR4) 0.1 ug/mL,1.21
same,NF-kB SEAP reporter activity,RAW-Dual [3]; [6],0.597
same,NF-kB SEAP reporter activity,RAW-Dual [3]; [7],0.639
same,NF-kB SEAP reporter activity,RAW-Dual [3]; [8],0.541
CC(C)C(NC(=O)c1ccc2ccccc2n1)C(=O)NC(CC(=O)O)C(=O)COc1c(F)cccc1F (stereo not drawn) (library stock concentration (final ~1000-fold dilution): 10 mM),NF-kB SEAP reporter activity,RAW-Dual [2]; agonist: LPS (TLR4) 0.1 ug/mL,1.05
same,NF-kB SEAP reporter activity,RAW-Dual [2]; [6],1.05
same,NF-kB SEAP reporter activity,RAW-Dual [2]; [7],1.03
same,NF-kB SEAP reporter activity,RAW-Dual [2]; [8],1.26
CC(C)C(NC(=O)c1ccc2ccccc2n1)C(=O)NC(CC(=O)O)C(=O)COc1c(F)cccc1F (stereo not drawn),NF-kB SEAP reporter activity,RAW-Dual [1]; [4],1.01
same,NF-kB SEAP reporter activity,RAW-Dual [1]; [5],1.14
CC12CCC3C(CCC4C(C)(C(=O)O)CCCC34C)(CC1=O)C2 (stereo not drawn) (library stock concentration (final ~1000-fold dilution): 10 mM),NF-kB SEAP reporter activity,RAW-Dual [2]; agonist: LPS (TLR4) 0.1 ug/mL,1.41
same,NF-kB SEAP reporter activity,RAW-Dual [2]; [6],1.11
same,NF-kB SEAP reporter activity,RAW-Dual [2]; [7],1.13
same,NF-kB SEAP reporter activity,RAW-Dual [2]; [8],1.02
CC12CCC3C(CCC4C(C)(C(=O)O)CCCC34C)(CC1=O)C2 (stereo not drawn),NF-kB SEAP reporter activity,RAW-Dual [1]; [4],0.95
same,NF-kB SEAP reporter activity,RAW-Dual [1]; [5],1.14
O=C1OC(=O)C2C3CCC(O3)C12 (stereo not drawn),NF-kB SEAP reporter activity,RAW-Dual [1]; [4],1.93
same,NF-kB SEAP reporter activity,RAW-Dual [1]; [5],2.03
O=C1OC(=O)C2C3CCC(O3)C12 (stereo not drawn) (library stock concentration (final ~1000-fold dilution): 10 mM),NF-kB SEAP reporter activity,RAW-Dual [2]; agonist: LPS (TLR4) 0.1 ug/mL,3.23
same,NF-kB SEAP reporter activity,RAW-Dual [2]; [6],2
same,NF-kB SEAP reporter activity,RAW-Dual [2]; [7],1.84
same,NF-kB SEAP reporter activity,RAW-Dual [2]; [8],1.76
CS(=O)(=O)O.Cc1c(O)cccc1C(=O)NC(CSc1ccccc1)C(O)CN1CC2CCCCC2CC1C(=O)NC(C)(C)C (stereo not drawn),NF-kB SEAP reporter activity,RAW-Dual [1]; [4],2.13
same,NF-kB SEAP reporter activity,RAW-Dual [1]; [5],2.22
CC(C)(C)NC(=O)C1CN(Cc2cccnc2)CCN1CC(O)CC(Cc1ccccc1)C(=O)NC1c2ccccc2CC1O.O=S(=O)(O)O (stereo not drawn),NF-kB SEAP reporter activity,RAW-Dual [1]; [4],1.07
same,NF-kB SEAP reporter activity,RAW-Dual [1]; [5],1.21
CS(=O)(=O)O.Cc1c(O)cccc1C(=O)NC(CSc1ccccc1)C(O)CN1CC2CCCCC2CC1C(=O)NC(C)(C)C (stereo not drawn) (library stock concentration (final ~1000-fold dilution): 10 mM),NF-kB SEAP reporter activity,RAW-Dual [2]; agonist: LPS (TLR4) 0.1 ug/mL,4.08
same,NF-kB SEAP reporter activity,RAW-Dual [2]; [6],1.02
same,NF-kB SEAP reporter activity,RAW-Dual [2]; [7],0.418
same,NF-kB SEAP reporter activity,RAW-Dual [2]; [8],0.656
CC(C)(C)NC(=O)C1CN(Cc2cccnc2)CCN1CC(O)CC(Cc1ccccc1)C(=O)NC1c2ccccc2CC1O.O=S(=O)(O)O (stereo not drawn) (library stock concentration (final ~1000-fold dilution): 10 mM),NF-kB SEAP reporter activity,RAW-Dual [2]; agonist: LPS (TLR4) 0.1 ug/mL,1.3
same,NF-kB SEAP reporter activity,RAW-Dual [2]; [6],1.15
same,NF-kB SEAP reporter activity,RAW-Dual [2]; [7],1.2
same,NF-kB SEAP reporter activity,RAW-Dual [2]; [8],1.34
C=C(C)C(=O)Nc1cccc(-c2ncnc3[nH]cc(C(=O)OCC)c23)c1 (library stock concentration (final ~1000-fold dilution): 10 mM),NF-kB SEAP reporter activity,RAW-Dual [2]; agonist: LPS (TLR4) 0.1 ug/mL,1.36
same,NF-kB SEAP reporter activity,RAW-Dual [2]; [6],1.14
same,NF-kB SEAP reporter activity,RAW-Dual [2]; [7],1.44
same,NF-kB SEAP reporter activity,RAW-Dual [2]; [8],1.27
C=C(C)C(=O)Nc1cccc(-c2ncnc3[nH]cc(C(=O)OCC)c23)c1,NF-kB SEAP reporter activity,RAW-Dual [1]; [4],1.01
same,NF-kB SEAP reporter activity,RAW-Dual [1]; [5],1.18
C=C1C(=O)OC2/C=C(\C)CC/C=C(\C)CCC12 (stereo not drawn),NF-kB SEAP reporter activity,RAW-Dual [1]; [4],0.262
same,NF-kB SEAP reporter activity,RAW-Dual [1]; [5],0.198
C=C1C(=O)OC2/C=C(\C)CC/C=C(\C)CCC12 (stereo not drawn) (library stock concentration (final ~1000-fold dilution): 10 mM),NF-kB SEAP reporter activity,RAW-Dual [2]; agonist: LPS (TLR4) 0.1 ug/mL,0.231
same,NF-kB SEAP reporter activity,RAW-Dual [2]; [6],0.213
same,NF-kB SEAP reporter activity,RAW-Dual [2]; [7],0.153
same,NF-kB SEAP reporter activity,RAW-Dual [2]; [8],0.197
CC(=O)ON=C1C(c2c(O)[nH]c3cc(Br)ccc23)=Nc2ccccc21 (library stock concentration (final ~1000-fold dilution): 10 mM),NF-kB SEAP reporter activity,RAW-Dual [2]; agonist: LPS (TLR4) 0.1 ug/mL,3.28
same,NF-kB SEAP reporter activity,RAW-Dual [2]; [6],1.19
same,NF-kB SEAP reporter activity,RAW-Dual [2]; [7],1.55
same,NF-kB SEAP reporter activity,RAW-Dual [2]; [8],1.41
CC(=O)ON=C1C(c2c(O)[nH]c3cc(Br)ccc23)=Nc2ccccc21,NF-kB SEAP reporter activity,RAW-Dual [1]; [4],1.07
same,NF-kB SEAP reporter activity,RAW-Dual [1]; [5],1.48
CCN(CC)CCOC(=O)C(Cc1cccc2ccccc12)CC1CCCO1.O=C(O)C(=O)O (stereo not drawn) (library stock concentration (final ~1000-fold dilution): 10 mM),NF-kB SEAP reporter activity,RAW-Dual [2]; agonist: LPS (TLR4) 0.1 ug/mL,1.08
same,NF-kB SEAP reporter activity,RAW-Dual [2]; [6],0.731
same,NF-kB SEAP reporter activity,RAW-Dual [2]; [7],0.761
same,NF-kB SEAP reporter activity,RAW-Dual [2]; [8],1.01
CCN(CC)CCOC(=O)C(Cc1cccc2ccccc12)CC1CCCO1.O=C(O)C(=O)O (stereo not drawn),NF-kB SEAP reporter activity,RAW-Dual [1]; [5],0.821
Nc1nc(NCCNc2ncc(-n3ccnc3)c(-c3ccc(Cl)cc3Cl)n2)ccc1[N+](=O)[O-] (library stock concentration (final ~1000-fold dilution): 10 mM),NF-kB SEAP reporter activity,RAW-Dual [2]; agonist: LPS (TLR4) 0.1 ug/mL,2.5
same,NF-kB SEAP reporter activity,RAW-Dual [2]; [6],2.96
same,NF-kB SEAP reporter activity,RAW-Dual [2]; [7],1.46
same,NF-kB SEAP reporter activity,RAW-Dual [2]; [8],2.83
Nc1nc(NCCNc2ncc(-n3ccnc3)c(-c3ccc(Cl)cc3Cl)n2)ccc1[N+](=O)[O-],NF-kB SEAP reporter activity,RAW-Dual [1]; [4],2.49
same,NF-kB SEAP reporter activity,RAW-Dual [1]; [5],2.25
